HIV Env fusion = HIV envelope-mediated fusion inhibition. inhibition, % at 12.3 µM. HeLa-JRFL Env/CEM21 cell fusion, luciferase. 1.1% of 360,000 active. AID 651610;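 active = mean replicate inhibition score of at least 50 and every replicate individually at or above 50; inconclusive = only one of the two criteria met; inactive = mean below 50 and not all replicates reaching 50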
PAX8 inh HTS = inhibitors of PAX8 transcriptional activity in RMG-I cells; inhibition, % at 12.6 µM; RMG-I TPO-luciferase reporter, SteadyGlo, 24 h; 1.2% of 360,000 active; AID 652154;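 active = mean replicate inhibition at least 60% with every replicate also reaching 60%; inconclusive = only one of the two criteria is met; inactive = mean below 60% and not all replicates reaching 60%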;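 also: luciferase light reporting Pax8 driven TPO promoter activity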
EBV LMP1 NFkB = Epstein-Barr LMP1 NF-kappaB reporter inhibition. LMP1-induced NF-kappaB luciferase reporter cells, luminescence. inhibition, % at 12.5 µM. 0.69% of 350,000 active. AID 504558; in the data active = inhibition above about 41%; inconclusive = no clear call, values can overlap the other calls
N-glyco inh = blocks N-linked glycosylation in D54 reporter cells; D54 ERlucT glycosylation luciferase reporter, 24 h; percent of 100 nM tunicamycin response; reporter increase, % at 12.5 µM; 0.23% of 360,000 active; AID 588692;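 active = mean luciferase reporter signal, scaled so untreated is 0 and the glycosylation-blocking control 100, at or above a set limit in every replicate; inconclusive = mean reaches the limit but not every replicate does; inactive = mean below the limit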;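 also: luciferase carries N-glycosylation sites so blocking glycosylation raises the light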
Shn3 inh set2 = inhibitors of Schnurri-3 3'UTR reporter in osteoblasts. Clone20 osteoblast Shn3 3'UTR firefly luciferase, 24 h. inhibition, % at 12.5 µM. 0.52% of 360,000 active;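 active = mean inhibition of at least 75% with every replicate also reaching 75%; inconclusive = mean inhibition at least 75% but some replicate below; inactive = mean inhibition below 75%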
NSD2 HMT inh = inhibitors of human histone methyltransferase NSD2 | inhibition, % at 12.5 µM | NSD2 peptide methylation, AlphaScreen, 120 min | 0.54% of 310,000 active; in the data active = inhibition above about 50%
A number is an active result; – = inactive; ? = inconclusive; · = not tested or not shown; [ ] = another dose, or the depositor's remark. Hits are enriched below; roughly 2.8% of the tested compounds scored in any of these assays.

SMILES | HIV Env fusion | PAX8 inh HTS | EBV LMP1 NFkB | N-glyco inh | Shn3 inh set2 | NSD2 HMT inh
C[C@H]1CN([C@@H](C)CO)C(=O)c2cc(NS(=O)(=O)c3ccc(F)cc3)ccc2O[C@H]1CN(C)C(=O)Nc1cccc2ccccc12 | – | · | · | · | · | ·
O=C(OCc1nnc(-c2ccccc2)o1)c1cc([N+](=O)[O-])ccc1Cl | – | – | – | – | – | –
CN(C[C@@H]1[C@@H](c2ccccc2)[C@H](CO)N1C(=O)C1CCC1)C(=O)c1ccccn1 | · | – | · | · | · | ·
N#C[C@H]1[C@@H](c2ccccc2-c2ccccc2F)[C@@H](CO)N1C(=O)C1CCOCC1 | · | – | · | · | · | ·
CC1CCN(Cc2ccc(-c3nnn(CC(=O)Nc4ccccc4Cl)n3)cc2)CC1 | – | – | – | – | 87.0 | –
CCC(=O)N1CCC2(CC1)CN(C(=O)CN1CCOCC1)[C@H](CO)c1c2c2ccc(OC)cc2n1C | – | · | · | · | · | ·
c1ccc(Nc2nc(-c3ccccn3)cs2)cc1 | – | – | – | – | – | –
CN(C)c1ccc(/C=C2\CCC/C(=C\c3ccccc3)C2=O)cc1 | – | – | – | – | – | –
C[C@@H]1CN([C@@H](C)CO)C(=O)CCCn2cc(nn2)CO[C@@H]1CN(C)Cc1ccc(C(=O)O)cc1 | · | – | · | · | · | ·
CC(C)OCCCNC(=O)c1cccc(NC(=O)c2ccccc2)c1 | · | 126 | – | – | – | –
C=CCn1c(O)c(N=NC(=S)Nc2ccc(OC)cc2)c2ccccc21 | 37 | – | – | – | – | –
Cc1ccc(-c2cn3nc(C)c(C)nc3n2)cc1 | – | · | 63 | – | – | –
CCN(CC)C(=O)[C@H]1C[C@H](CC(=O)NCc2cccc(C(F)(F)F)c2)C(=O)N2CCc3c([nH]c4ccc(Cl)cc34)[C@]12C | – | 76.4 | – | – | – | ·
COc1ccc(S(=O)(=O)N(C)C[C@@H]2Oc3ccc(NC(=O)Cn4cnnn4)cc3CC(=O)N([C@H](C)CO)C[C@@H]2C)cc1 | 90.4[16.7 µM] | · | · | · | · | ·
C[C@@H]1CCCCO[C@@H](CN(C)C(=O)c2ccccc2)[C@H](C)CN([C@H](C)CO)C(=O)c2cc(NS(=O)(=O)c3ccc(F)cc3)ccc2O1 | – | – | · | · | · | ·
COc1ccccc1-c1ccc2c(c1)C(C)(Cc1ccccc1C#N)C(=O)N2 (stereo not given) | 63.1 | – | · | – | – | –
CSc1ccc(Cl)c(C(=O)Nc2ccc(Cl)cn2)c1 | – | – | – | – | – | –
C[C@H]1CN([C@@H](C)CO)S(=O)(=O)c2ccc(C#CC3CCCC3)cc2O[C@H]1CN(C)Cc1cccnc1 | – | – | · | · | · | ·
O=C(c1cc(COc2cccc(C(F)(F)F)c2)on1)N1CCC(c2ccncc2)CC1 | 72 | – | – | – | – | –
Cn1c2ccccc2c(=O)c2ccc(C#Cc3ccc(N)cc3)cc21 | – | – | – | – | – | ·
C=C1C(=O)c2sccc2C(c2ccc(OC)c(OC)c2)C1COC(C)=O (stereo not given) | – | 115 | 79 | – | 99 | –
C[C@H](CO)N1C[C@H](C)[C@H](CN(C)CC2CCCCC2)OCCCC[C@H](C)Oc2ccc(NC(=O)Nc3ccc(C(F)(F)F)cc3)cc2C1=O | – | 68 | · | · | · | ·
CCNC(=O)C[C@@H]1CC[C@H]2[C@@H](COC[C@H](O)CN2C(=O)Nc2c(C)noc2C)O1 | · | – | · | · | · | ·
CCCCCCc1nc2ccccc2c(=O)n1NC(=O)c1c(O)c2c(n(CC(C)C)c1=O)CCCC2 | 73.4 | · | – | – | – | –
C[C@H](CO)N1C[C@H](C)[C@H](CN(C)S(=O)(=O)c2cn(C)cn2)Oc2ccc(NC(=O)Cn3cnnn3)cc2CC1=O | – | – | · | · | · | ·
SMILES | HIV Env fusion | PAX8 inh HTS | EBV LMP1 NFkB | N-glyco inh | Shn3 inh set2 | NSD2 HMT inh
COc1cc(/C=N/O)ccc1OCc1ccc(C(=O)O)cc1 | 113 | 94 | 86 | – | 90 | –
N#C/C(=N\Nc1cccc([N+](=O)[O-])c1)C(=O)c1ccc(Br)cc1 | – | 91 | – | – | – | ·
COC(=O)[C@H](Cc1ccc(O)cc1)NC(=O)Cn1cnc(C(=O)Nc2ccc(C)c(C)c2)n1 | · | – | – | – | – | ·
C[C@H]1CN([C@@H](C)CO)C(=O)c2cc(NS(=O)(=O)c3ccc(F)cc3)ccc2O[C@@H]1CN(C)Cc1ccc(C(F)(F)F)cc1 | – | – | · | · | · | ·
Cc1nc2ccc(N)cc2c(=O)n1Cc1ccc(Cl)cc1 | – | · | – | – | – | –
O=C(Nc1cccc(-c2cnc3ccccc3n2)c1)c1cccc(NC(=O)c2ccco2)c1 | – | 71.5 | – | – | – | –

Compound activity as filed in PubChem BioAssay.
